The campaign covered roughly 310,000 compounds. About 14,000 (4.5%) showed an effect of 50% or more. The effect is printed as a negative number. This is one part of a sample in which strong results are shown more often than they occur.
target: human ether-à-go-go-related gene (hERG) potassium channel (human, UniProt Q12809); experiment: primary screen, population patch clamp on CHO cells stably expressing hERG; higher = less effect of the substance
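Further: peak tail current of the secondary pulse compared with the same well before compound.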

Sequence of human ether-à-go-go-related gene (hERG) potassium channel (Q12809 whole entry, looked up): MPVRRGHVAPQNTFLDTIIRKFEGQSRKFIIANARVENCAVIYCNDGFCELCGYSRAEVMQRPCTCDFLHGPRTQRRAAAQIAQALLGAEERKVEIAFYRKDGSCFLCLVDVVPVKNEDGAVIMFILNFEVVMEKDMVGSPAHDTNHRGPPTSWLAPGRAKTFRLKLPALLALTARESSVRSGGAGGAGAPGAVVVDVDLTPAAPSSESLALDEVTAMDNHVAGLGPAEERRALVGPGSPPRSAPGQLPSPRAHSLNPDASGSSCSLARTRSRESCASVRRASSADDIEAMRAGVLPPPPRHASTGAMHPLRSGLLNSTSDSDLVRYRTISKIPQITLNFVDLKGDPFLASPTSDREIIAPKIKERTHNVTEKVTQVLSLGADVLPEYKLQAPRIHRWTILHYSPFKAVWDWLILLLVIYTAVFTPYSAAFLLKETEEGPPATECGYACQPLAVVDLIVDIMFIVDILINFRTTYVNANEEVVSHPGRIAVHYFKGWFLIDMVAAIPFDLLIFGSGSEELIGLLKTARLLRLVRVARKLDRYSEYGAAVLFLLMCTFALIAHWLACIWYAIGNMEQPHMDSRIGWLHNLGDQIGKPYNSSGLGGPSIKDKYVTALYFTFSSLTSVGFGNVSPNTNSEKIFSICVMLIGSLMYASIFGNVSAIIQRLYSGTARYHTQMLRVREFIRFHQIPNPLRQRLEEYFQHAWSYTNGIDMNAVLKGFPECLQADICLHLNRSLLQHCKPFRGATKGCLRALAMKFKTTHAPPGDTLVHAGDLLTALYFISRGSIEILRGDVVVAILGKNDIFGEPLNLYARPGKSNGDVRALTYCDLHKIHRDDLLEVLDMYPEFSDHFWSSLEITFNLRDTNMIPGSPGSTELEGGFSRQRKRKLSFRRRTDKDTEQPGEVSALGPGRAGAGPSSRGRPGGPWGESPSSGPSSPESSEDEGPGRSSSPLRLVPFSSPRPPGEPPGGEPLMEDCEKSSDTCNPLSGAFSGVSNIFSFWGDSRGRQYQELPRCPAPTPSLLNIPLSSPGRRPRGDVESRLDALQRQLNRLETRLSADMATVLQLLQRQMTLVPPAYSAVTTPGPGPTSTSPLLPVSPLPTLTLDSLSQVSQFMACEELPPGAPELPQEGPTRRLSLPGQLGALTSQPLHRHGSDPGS

SMILES | hERG current change (%, negative = inhibition) at 10uM [%]
CCN(CC)S(=O)(=O)c1ccc(OC)c(NC(=O)CCS(=O)(=O)Cc2ccccc2)c1 | -28
CC1CCCC(C)N1CCCNC(=O)CCn1c(=O)c2cccn2c2cccnc21 (centres unmarked) | 16.7
O=C(COC(=O)c1cccc(-n2cnnn2)c1)c1ccccc1 | -4.63
COc1ccc(-c2ccnc3ncnn23)cc1 | -9.61
CCN(CC)CCSc1nc(O)c(Cc2ccccc2)c(=O)n1-c1ccccc1.Cl | 15.8
CCCCC(=O)Nc1cc(C)c2c(=O)oc3ccccc3c2n1 | 4.39
CC(=O)NC(Cc1ccc(F)c(F)c1)C(=O)NC1CCN(c2nnnn2-c2ccccc2)CC1 (centres unmarked) | -54.6
Cc1ccc(C(=O)N2CCN(c3ncccn3)CC2)c(C)c1 | 12.1
Cl.c1ccc2c(Nc3nc(N4CCOCC4)c4ccccc4n3)cccc2c1 | -6.79
Cc1cc(C)c(C(=O)CSc2nnc(C)s2)c(C)c1 | 18.2
O=C(Nc1ccc(C(=O)O)cc1)/C(=C\c1ccc2c(c1)OCO2)NC(=O)c1ccc(Br)cc1 | 5.36
O=C(O)c1ccccc1NS(=O)(=O)c1cccc2nsnc12 | 18.3
COc1cc(OC)cc(-c2nc3ccccc3c(=O)n2OC(=O)c2ccccc2C)c1 | 10.6
CCN(CC(=O)Nc1ccc2c(c1)OCCO2)CC(=O)Nc1ccc2c(c1)OCO2 | 28
COc1cc([N+](=O)[O-])ccc1NC(=O)Nc1ccc2c(c1)OCCO2 | 25.3
Cc1cnc(NC(=O)CC2CCCC2)s1 | 21.5
O=C1c2cccc(OCC(=O)N3CCCc4ccccc43)c2CCN1Cc1ccc(Br)cc1 | 6.7
Cc1nc(NCCCN2CCOCC2)c2oc3ccccc3c2n1.Cl | -15.5
OC1CCCN(Cc2ccc3ccc4cccc5ccc2c3c45)C1 (centres unmarked) | -4.79
N#Cc1ccc(-c2ccc3c(c2)OCO3)nc1SCC(=O)OCc1ccccc1 | 9.22
COc1ccc(CC2(CO)CCN(C(C)COc3ccccc3)CC2)cc1 (centres unmarked) | -82
FC(F)Sc1ccc(-n2cc(-c3ccccc3)[n+]3c2CCC3)cc1.[Br-] | -77.9

SMILES | hERG current change (%, negative = inhibition) at 10uM [%]
O=C(Nc1ccccc1)N1CCCN(Cc2ccccc2F)C1 | -8.48
COC(=O)C1=C(c2ccc(S(C)(=O)=O)cc2)C[C@@H]2CC[C@H]1N2C(=O)N1CCCCC1 | -1.44
COc1ccc(CNC(=O)CN2CCN(c3cccc(C)c3C)CC2)cc1 | -8.46
CN(c1ccc(OCC(=O)O)cc1)S(=O)(=O)c1ccc2ccccc2c1 | 16.1
O=c1cc(CSc2ccccc2)[nH]c2ccccc12 | 8.17
O=C(Nc1sc2c(c1C(=O)NCC(O)CO)CCCC2)c1ccccc1 (centres unmarked) | 6.02
CCOc1ccc2[nH]c(=O)c(CN(CCCN3CCOCC3)Cc3nnnn3Cc3ccc(OC)cc3)cc2c1 | -60.9
COCCn1c(SCC(=O)Nc2ccccc2OC)nnc1-c1ccco1 | -13.6
CNc1cc(C)c(C#N)c2nc3ccccc3n12 | -8.75
Cc1oc(-c2ccccc2F)nc1CS(=O)CC(=O)NCc1cccs1 (centres unmarked) | -12
Cc1ccc(CN(Cc2cc3cccc(C)c3[nH]c2=O)C(=S)NCCCN(C)C)cc1 | -65
Cc1nn(-c2ccccc2)c(C)c1C(=O)OCC(=O)N1CCN(S(=O)(=O)c2ccccc2)CC1 | -11
O=C(NCCO)c1ccc(Oc2ccc(C(F)(F)F)cc2[N+](=O)[O-])cc1 | -0.131
COc1ccc2cc(C(=O)C3CCCN(C(=O)c4cc(=O)n(C)c(=O)n4C)C3)ccc2c1 (centres unmarked) | -38.4
O=[N+]([O-])c1ccc2[nH]cc(S(=O)(=O)N3CCN(c4cccc(Cl)c4)CC3)c2c1 | 16.3
COc1ccc(CCCC(=O)N/N=C\c2cccs2)cc1 | 27.2
CCN(CC)CCn1c2c(c(SCC(=O)NCc3ccccc3)nc1=O)CCC2 | -38.7
Cc1ccc(C(=O)N/C(=C\c2ccccc2)C(=O)NCC2CCCO2)cc1 (centres unmarked) | -24.3
Cc1cc(C)c(C)c(OCC(O)CN2CCN(c3ccccn3)CC2)c1.Cl (centres unmarked) | -54.4
COC(=O)C1=C(c2ccc(S(C)(=O)=O)cc2)C[C@@H]2CC[C@H]1N2C(=O)NCc1ccc(C(F)(F)F)cc1 | -59.3
Cc1ccc(NC(=O)COC(=O)COc2cccc3c2OC(C)(C)C3)c(C)c1 | 19.8
CCN(CC)C(=O)COc1ccc(-c2ccccc2)cc1 | -36

Reference: publication PMC4336329 (PLoS ONE, 2015)
